Experimental data: PubChem BioAssay (Tox21)
Where “and” joins values, the source holds several entries; their conditions need not be identical. Identical values can stand only once. Results filed as inconclusive are left out. More than one record can exist for a structure, and the calls need not agree. Calls of active or inactive are those of the source. The call rests on the fitted dose curve; in most records, active means well fitted inhibition curve with a large enough effect in the repeat runs; inconclusive means weak or mixed curves, or effect the other way; inactive means no such curve, though single readings can be large or run the other way.

Assay: qHTS assay to identify small molecule antagonists of the retinoic acid receptor (RAR) signaling pathway (AID 1159552; further: nearly all actives have a fitted effect of over 50% in size)
Conditions: C3RL4 RARE luciferase reporter, retinol-stimulated, 6 h; series mostly up to 92.4 µM; activity, negative = inhibition: at the top concentration
Excerpt: National Center for Advancing Translational Sciences [NCATS]
NIH Chemical Genomics Center [NCGC]
U.S. Environmental Protection Agency [EPA]
National Institutes of Environmental Health Sciences [NIEHS]
National Toxicology Program [NTP]
U.S. Food and Drug Administration [FDA]
All-trans Retinoic acid (atRA) is the potent natural metabolite of retinol and plays an important role in normal embryonic development and maintenance of cellular phenotype in adult animals. atRA is the activating ligand for the retinoic acid receptors (RARs) which form heterodimers with retinoid X receptors (RXRs) on the retinoic acid response element (RARE). Through activation of the RAR/RXRs nuclear receptors, atRA regulates the transcription of a large number of protein-coding genes and regulatory RNAs. Intracellular levels of atRA are controlled by the retinol signaling pathway (RSP) that regulates the biosynthesis and catabolism of atRA to maintain physiological levels. Chemicals that interfere with the RSP can cause abnormal intracellular levels of atRA and therefore are potential developmental toxicants. To assess compounds for the potential adverse effect on embryonic development through interfering with retinol signaling, a cell-based RARE luciferase reporter gene assay was used. C3RL4 cell line (OARSA/CFSAN/FDA, Laurel, MD) was used to screen Tox21 10K compound library for identifying inhibitors of the RSP.
Tox21 Assay Protocol Summary:
C3RL4 cells were seeded at 1,000/well in 4 uL of assay medium into white solid 1,536-well tissue culture plates (Greiner Bio-One North America Inc. Monroe, NC) using a Multidrop Combi (Thermo Scientific, Waltham, MA) dispenser. After incubation at 37 C and 5% CO2 for an overnight, 23 nL of compounds dissolved in DMSO, positive control or DMSO only were transferred by a Pintool station (Kalypsys, San Diego, CA). One ul of 1 uM (final concentration) of Retinol was added right after the compound addition by using a Flying Reagent Dispenser (FRD) (Aurora Discovery, San Diego, CA). After 6 hr incubation at 37 C and 5% CO2, 5 uL of Amplite Luciferase reagent (AAT Bioquest Inc. Sunnyvale, CA) was added to each assay plate using an FRD. Luminescence was quantified on a ViewLux plate reader (PerkinElmer, Waltham, MA) after 30 min incubation at room temperature.
On the % scale 0 is the no-effect control and ±100 the full control effect; potency means the concentration at half of the fitted maximal effect.

SMILES	Potency	activity, negative = inhibition
O=C1NCCN1CCN1CCC(c2cn(-c3ccc(F)cc3)c3ccc(Cl)cc23)CC1	26.6 µM (active)	
Cc1cn[nH]c1		8.44% [at 42.5 µM] (inactive)
c1ccc(Nc2cccc3ccccc23)cc1		-18.5% (inactive)
C/C=C/CO		-0.748% (inactive)
CC1CNCC(C)O1 (stereo not given)		13.6% (inactive)
CCCCCCOc1ccc(O)cc1		56.3% (inactive)
COC(=O)CC#N		1.49% (inactive)
Cn1cccc1		-1.52% (inactive)
Cn1cnc2ncnc(N)c21		-6.35% [at 42.5 µM] (inactive)
Brc1ccccn1		-11.9% (inactive)
Oc1ccc(-c2ccccc2)c(Cl)c1		25.4% (inactive)
c1ccc(Sc2ccccc2)cc1		82% (inactive)
CCCC(C)CCC(C)=O (stereo not given)		25.7% (inactive)
CCc1c(C(=O)O)c(=O)cnn1-c1ccc(Cl)cc1		0.771% (inactive)
CC(=O)OC1CCCCC1		6.22% (inactive)
c1cc[nH]c1		-1.62% (inactive)
CC(C)(C)C1=CC(=O)C=C(C(C)(C)C)C1=O		27.1% (inactive)
CC(O)C#CC(C)O (stereo not given)	30.3 µM (active)	
Cc1cccc(Br)c1		83.8% (inactive)
O=C(O)Cc1ccc(OCCNC[C@H](O)c2ccccc2)cc1		72.8% [at 42.5 µM] (inactive)

SMILES	Potency	activity, negative = inhibition
CCCCCCCCCCCCCc1ccccc1		-7.75% [at 42.5 µM] (inactive)
CCCCN(C)C		11.4% (inactive)
O=C1OC(OC(=O)c2cccnc2Nc2cccc(C(F)(F)F)c2)c2ccccc21 (stereo not given)		64.6% [at 42.5 µM] (inactive)
ClC/C=C\CCl		-0.108% (inactive)
CCC1CCCCC1		1.04% (inactive)
S=C(SSSSSSC(=S)N1CCCCC1)N1CCCCC1		-10.6% [at 19 µM] (inactive)
CCc1cccc(CC)c1NC(=O)C(=O)O		7.84% (inactive)
CC(C)c1ccc(O)c(C(C)C)c1		-6.25% (inactive)
CC(C)(c1cc(Br)c(O)c(Br)c1)c1cc(Br)c(O)c(Br)c1		-7.75% (inactive)
CC(C)(C)c1n[nH]c(=O)n(N)c1=O		3.37% (inactive)
COc1cc(C=C2CCC/C(=C\c3ccc(O)c(OC)c3)C2=O)ccc1O		56.4% [at 42.5 µM] (inactive)
CCCCCCCC(C)=O		5.14% (inactive)
CCCCCCCCCCc1ccccc1		7.47% (inactive)
CNCC[C@H](Oc1cccc2ccccc12)c1cccs1	23.7 µM (active)	
CCCCCCCCC(C)=O		18.1% (inactive)
Cc1nc(Nc2ncc(C(=O)Nc3c(C)cccc3Cl)s2)cc(N2CCN(CCO)CC2)n1	16.8 µM (active)	
CC1=C(/C=C/C(C)=C/C=C/C(C)=C/C(=O)Nc2ccc(O)cc2)C(C)(C)CCC1	inactive and 29.8 µM (active)	
CCCCCCCCCCCCOC(=O)c1cc(O)c(O)c(O)c1	inactive	
C=C/C=C/C=C/CCCCC		7.32% [at 19 µM] (inactive)
COCC(=O)O[C@]1(CCN(C)CCCc2nc3ccccc3[nH]2)CCc2cc(F)ccc2[C@@H]1C(C)C	26.6 µM (active)	
